High-throughput results (PubChem BioAssay)
HT1080NT lethal: qHTS for induction of synthetic lethality in tumor cells producing 2HG: qHTS for the HT-1080-NT fibrosarcoma cell line; Potency, µM (series often up to 46.1 µM), inactives show at the top dose activity, negative = less viability, actives largely listed as cytotoxic; HT-1080-NT fibrosarcoma viability, CellTiter-Glo ATP luminescence, 48 h; 360,000 compounds, 1.6% hits; AID 686970, 2013;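 also: NT is the 2HG producing partner of a matched IDH1 knockdown line; potency is read from the fitted curve at half-maximal effect; 0% = DMSO-treated cells and -100% = media-only wells without cells; nearly all actives have a fitted effect of over 55% in size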
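HT-1080-NT fibrosarcoma cells (2HG-overproducing), 750 cells/well in RPMI with 5% FBS, dosed after 2 h and incubated 48 h at 37C. CellTiter-Glo luminescence normalized to DMSO and no-cell wells; concentration-response curves fitted and classed.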
HT1080 IDH1KD tx: qHTS for induction of synthetic lethality in tumor cells producing 2HG: qHTS for the HT-1080-IDH1KD cell line. HT-1080 IDH1 knockdown viability, ATP luminescence, 48 h. Potency, µM (titrated, usually from 46.1 µM), without a hit: at the highest dose activity, negative = toxicity, most hits filed as cytotoxic. 360,000 compounds, 2% hits. AID 686971, 2013;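 also: potency is read from the fitted curve at half-maximal effect; 0% = DMSO wells and -100% = cell-free medium wells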
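Knockdown cells (IDH1KD HT-1080) received compounds 2 h after plating at 750 cells/well and were kept 48 h at 37 °C in 5% FBS RPMI. A CellTiter-Glo luminescence read gave % activity for curve fitting.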
DT40 TDP1 CPT: qHTS for Inhibitors of human tyrosyl-DNA phosphodiesterase 1 (TDP1): qHTS in cells in presence of CPT. chicken DT40 Tdp1-/-;hTDP1 cells + 20 nM CPT, ATP luminescence, 48 h. Potency, µM (series often up to 46.2 µM), for inactives: top-dose activity change, negative = growth inhibition, most hits filed as inhibitors. 420,000 compounds, 12% hits. AID 686979, 2013; also: potency is read from the fitted curve at half-maximal effect; nearly all actives have a fitted effect of over 55% in size
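Chicken DT40 Tdp1-/- cells stably complemented with human TDP1 were seeded at 400 cells/well in medium containing 20 nM camptothecin, exposed to pin-transferred compounds, and grown at 37 °C for at least 48 hr. Viability was read as ATP luminescence.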
DT40 TDP1 no CPT: qHTS for Inhibitors of human tyrosyl-DNA phosphodiesterase 1 (TDP1): qHTS in cells in absence of CPT; DT40 Tdp1-/- hTDP1 cells, no CPT, ATP luminescence, 48 h; Potency, µM (doses to about 46.2 µM), for the others: at the top dose activity change, negative = growth inhibition, most hits filed as inhibitors; 420,000 compounds, 15% hits; also: potency is read from the fitted curve at half-maximal effect; nearly all actives have a fitted effect of over 55% in size
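Readout: luminescence from CellTiter-Glo after 30 min in the dark at RT. Cells: DT40 Tdp1-/- with stable hTDP1, 400/well. Exposure: compounds alone, ≥48 hr, 37 °C.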
IL1B secr inh: qHTS for Inhibitors of Inflammasome Signaling: IL-1-beta AlphaLISA Primary Screen; THP-1 LPS/ATP IL-1B secretion, AlphaLISA, 16 h; stronger effect = lower value; activity change, % at 57.5 µM; 360,000 compounds, 4.7% hits; AID 743279, 2014; in the data active = activity change below about -50%; inconclusive = mostly about -30% to -49%
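Secreted IL-1B measured by AlphaLISA bead assay after 16 h compound exposure of THP-1 cells; compounds (final up to 57.5 uM) added 1 h before LPS (250 ng/mL) and ATP (1.25 mM) stimulation; lower signal means less secretion.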
12-LOX inh: Primary qHTS assay for inhibitors of human arachidonate 12S-lipoxygenase (ALOX12): Round 2; Polyunsaturated fatty acid lipoxygenase ALOX12 (Homo sapiens), P18054; purified 12hLO, xylenol orange hydroperoxide absorbance; Potency, µM (doses to about 108 µM), for the others: top-dose activity change, negative = inhibition, usual class: inhibitors; 580,000 compounds, 1.1% hits; also: potency is read from the fitted curve at half-maximal effect
Target sequence (P18054 whole entry, looked up): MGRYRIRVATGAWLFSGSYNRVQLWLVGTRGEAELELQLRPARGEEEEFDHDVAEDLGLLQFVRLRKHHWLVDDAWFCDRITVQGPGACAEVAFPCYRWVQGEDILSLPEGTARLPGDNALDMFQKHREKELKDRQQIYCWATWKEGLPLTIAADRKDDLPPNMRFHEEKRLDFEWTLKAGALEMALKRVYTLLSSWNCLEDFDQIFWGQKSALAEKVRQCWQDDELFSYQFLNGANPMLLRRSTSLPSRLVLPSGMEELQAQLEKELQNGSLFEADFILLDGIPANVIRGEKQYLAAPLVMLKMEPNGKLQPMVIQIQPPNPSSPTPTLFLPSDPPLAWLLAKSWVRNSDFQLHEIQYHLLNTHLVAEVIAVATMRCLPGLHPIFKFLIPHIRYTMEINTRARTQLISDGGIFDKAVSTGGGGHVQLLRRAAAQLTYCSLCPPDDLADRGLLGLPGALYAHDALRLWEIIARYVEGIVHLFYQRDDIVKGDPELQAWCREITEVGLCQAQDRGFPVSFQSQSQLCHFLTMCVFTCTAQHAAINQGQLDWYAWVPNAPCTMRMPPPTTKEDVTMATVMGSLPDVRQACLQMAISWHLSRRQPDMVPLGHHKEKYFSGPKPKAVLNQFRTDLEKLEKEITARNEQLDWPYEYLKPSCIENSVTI
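Purified human 12hLO (150 nM final) in 25 mM Hepes, 0.01% Triton X-100, pH 7.0 was preincubated 15 min at room temperature with compound. Then 40 uM arachidonic acid was added, 30 min. Hydroperoxide was read by Fe-XO absorbance ratio 573/405 nm.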
* = called active by the depositor; ? = inconclusive; . = no result shown; ! = a repeat was not active; [ ] = dose if it differs, or a comment. The full list was thinned out, with hits kept by preference. Unless noted, calls follow the shape of the dose curve; as a rule, active = well fitted curve in the direction sought with a large enough effect; inconclusive = small, poorly fitted or top-dose-only effect, or another doubt; inactive = no such curve, though single readings can be large; an effect the other way counts as inactive or inconclusive. Unless noted, % is scaled to controls: 0 for no effect and ±100 for the full control effect.

SMILES	HT1080NT lethal	HT1080 IDH1KD tx	DT40 TDP1 CPT	DT40 TDP1 no CPT	IL1B secr inh	12-LOX inh
O=C(COc1ccccc1)N1C[C@@H]2OCC(=O)N(Cc3ccc(F)cc3)[C@@H]2C1	.	.	.	.	.	70%[176 µM]
Cc1ccc(SCc2cc(=O)[nH]c(Nc3nc(C)c4ccc(C)cc4n3)n2)cc1	29%	20%	?	?	22	-55%
CC(=O)c1ccc(N2CCN(C(=O)/C=C/c3ccc(S(=O)(=O)N4CCOCC4)cc3)CC2)cc1	-12%	-6%	18µM*	15µM*	13	2%
CCCCn1c(SCC(=O)Nc2cc(C(F)(F)F)ccc2Cl)nnc1C(CC)N(C)C (stereo not given)	-8%	-6%	?	21µM*	-9	-3%
COc1ccc(CCNc2ccc(C(CC(N)=O)NC(=O)c3cc(OC)ccc3OC)cc2[N+](=O)[O-])cc1 (stereo not given)	-2%	-1%	26µM*	?	-19	2%
COc1ccc(/C=C/c2nc3ccccc3s2)c(OC)c1OC	.	.	.	.	.	-46%
c1ccc(-c2cn(CC3CCCCC3)nn2)cc1	12%	12%	?	13µM*!	-22	0%
O=C(N1CC[C@@H](c2ccc3ccccc3c2)[C@H](O)C1)C1(Cn2ccnc2)CC1	.	.	.	.	.	1%
O=C(Cc1csc(NC(=O)Nc2cccc(Cl)c2)n1)NC1CCCC1	1%	-1%	?	?	-17	-1%
COc1cccc(C2C(C(=O)Nc3ccccc3OC)=C(C)Nc3nc(-c4ccco4)nn32)c1 (stereo not given)	.	.	?	18µM*	.	-19%
COc1cccc2cc(-c3nnc(Nc4ccccc4C)s3)c(=O)oc12	.	.	?	8.2µM*	.	8%
O=C(NC1CCCN(Cc2ccc(Cl)cc2)C1)c1cnc2ccccn2c1=O (stereo not given)	-6%	-17%	?	18µM*	2	0%
Cc1cc(C)c2oc(-c3ccc(C)c(NC(=S)NC(=O)/C=C/c4ccco4)c3)nc2c1	3%	0%	?	?	14	?
CN(C)c1ccc(/C=N/n2c(C3CCCCC3)n[nH]c2=S)cc1	-16%	-12%	?	16µM*	-62*	38%
Cc1ccc(S(=O)(=O)N(C)C)cc1NC(=O)COc1ccc(-c2nnco2)cc1	20%	7%	-6%	-14%	3	10%
CC(=O)c1ccc(N2CCN(C(=S)Nc3ccccc3F)CC2)cc1	12%	8%	?	7.3µM*	23	-9%
COC(CNC(=O)c1ccc2nc(-c3ccccc3)c(-c3ccccc3)nc2c1)OC	-3%	-7%	?	12µM*	?	13%
CCOc1ccc(OCC)c(NC(=O)CN2CCC(NC(=O)c3cccc(F)c3)CC2)c1	-24%	-24%	23µM*	16µM*	-12	-16%
O=C(NCc1ccc2c(c1)OCO2)c1n[nH]nc1Nc1ccc(F)cc1	.	.	.	.	.	7%
CC(=O)N1c2ccc(C)cc2Sc2c1ccc1ccccc21	?	-25%	-17%	?	17	-15%
NS(=O)(=O)c1ccc(NC(=S)N2CCN(c3ccc(Cl)c(Cl)c3)CC2)cc1	?	?	6.5µM*	6.5µM*	3	-18%
COC(=O)C1=CN(c2ccc(Oc3ccccc3)cc2)C(N)=C(C#N)C1c1ccccc1 (stereo not given)	-22%	-23%	?	15µM*	-1	?
COCCc1noc(-c2ccccc2OC2CN(C(=O)c3cnc(C)cn3)C2)n1	.	.	.	.	.	20%
COc1cccc(C(=O)N2CCC3(CC2)CC(O)CCO3)c1OC (stereo not given)	.	.	.	.	.	20%
Cc1cc2cc(CNC(=S)Nc3ccc(OC(F)(F)F)cc3)ccc2n1C	-1%	-13%	?	?	11	40µM*
SMILES	HT1080NT lethal	HT1080 IDH1KD tx	DT40 TDP1 CPT	DT40 TDP1 no CPT	IL1B secr inh	12-LOX inh
O=c1cc(N2CCCCC2)[nH]c(=O)n1C1CCCCC1	-4%	-1%	-19%	0%	7	50%
Cc1ccc(NC(=O)CN(c2cc(C)cc(C)c2)S(=O)(=O)c2c(C)noc2C)nc1	0%	0%	?	?	-4	-7%
C=CCOc1cccc(-c2nnc(CCC(=O)NCCCOC)c(=O)[nH]2)c1	.	.	.	.	.	19%
O=C(c1ccccc1)c1ccc(OCC(O)CN2CCN(Cc3ccccc3)CC2)cc1 (stereo not given)	-1%	0%	21µM*	23µM*	?	-1%
O=C(Nc1ccncc1)C1CC(=O)N(c2ccccc2)C1 (stereo not given)	5%	11%	-12%	-5%	22	-1%
S=C1NC2=C(CCC/C2=C\c2ccccc2)C(c2ccccc2)N1 (stereo not given)	4%	3%	?	15µM*	-1	?
COc1cc(OC)cc(-c2cc3c(Nc4ccc(OC)nc4)nccc3n2C)c1	.	.	.	.	.	-5%
COC(=O)c1c(C)oc2ccc(NS(=O)(=O)c3cc(OC)ccc3OC)cc12	?	?	10µM*	10µM*	8	0%
CN(C(=S)NC(=O)C1CCCC1)c1ccccc1	0%	6%	-24%	-18%	6	20µM*
CC(=O)c1c(C)[nH]c(C(=O)COC(=O)CN2C(=O)C3CCCCC3C2=O)c1C (stereo not given)	0%	0%	?	0%	18	-2%
COc1ccc(-n2nc(C(=O)NCc3ccco3)c3c4ccccc4n(C)c3c2=O)cc1Cl	-1%	-16%	?	10µM*	44	-17%
COCc1cc(N2CCN(C(=O)OC(C)(C)C)C[C@H]2C)ccc1N1CCS(=O)(=O)CC1	.	.	.	.	.	-9%
COc1ccc(-c2cc(-c3cnc4[nH]ccc4c3)cn3cncc23)cc1	.	.	.	.	.	-23%[176 µM]
Cc1ccc(C)c(C(=O)CC2(O)C(=O)N(CN3CCOCC3)c3ccccc32)c1 (stereo not given)	.	.	.	.	.	-25%
Cc1ccc(S(=O)(=O)N2CCCN(S(=O)(=O)c3ccc4c(c3)OCCO4)CC2)cc1	-17%	2%	11µM*	11µM*	-23	17%
O=C(Nc1ccc(Cl)cc1)c1cccc(S(=O)(=O)C2CCS(=O)(=O)C2)c1 (stereo not given)	.	.	.	.	.	-8%
COc1ccccc1N(CCC#N)C(=O)CSc1ncnc2sc(C)c(C)c12	.	.	.	.	.	-4%
CN(C)Cc1ccccc1-c1ccc2ncnc(N3CCOCC3)c2c1	.	.	?	21µM*	.	?
COC(=O)c1c(NS(=O)(=O)Cc2ccccc2)sc2c1CCCC2	2%	-3%	-10%	-2%	36	-6%
